Test [1] in a line: ATG_E_Box_CIS: Attagene CIS-FACTORIAL HepG2 Assay for human Enhancer Box (E-box) (AID 2282936). The note with it: HepG2 E-box cis-reporter transcription, actives raise or lower the signal. The essentials:
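DMSO served as negative control and baseline for bidirectional fitting. Human hepatoma HepG2 cells, transiently transfected with cis-reporter constructs, were dosed 24 h; reporter mRNA read by RT-PCR and capillary electrophoresis.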

Test [2] can be described thus: ATG_M_61_CIS: Attagene CIS-FACTORIAL HepG2 Assay for M61 Transcription Factor (Internal Marker) (AID 2282937). The note with it: HepG2 Attagene CIS-FACTORIAL M61 internal marker reporter; actives raise or lower the signal. The essentials:
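Fluorescence from labelled cDNA fragments, separated by capillary electrophoresis, quantifies reporter induction. HepG2 cells bearing transiently transfected cis-promoter MRTUs were incubated with test chemical for 24 h; DMSO defined baseline for gain/loss fitting.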

Test [3] in a line: ATG_EGR_CIS: Attagene CIS-FACTORIAL HepG2 Assay for human Early Growth Response 1 (EGR1) (AID 2282938). The note with it: HepG2 Attagene CIS-FACTORIAL EGR reporter mRNA; actives raise or lower the signal. The essentials:
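Cell-based multiplex transcription assay: HepG2 carrying transfected cis-element reporter units, 24 h chemical treatment. Fluorescence from capillary electrophoresis of RT-PCR products gives mRNA levels; fitting is bidirectional relative to DMSO.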

Test [4] can be described thus: ATG_M_19_CIS: Attagene CIS-FACTORIAL HepG2 Assay for M19 Transcription Factor (Internal Marker) (AID 2282939). The following applies: HepG2 Attagene CIS-FACTORIAL M19 internal marker reporter; actives raise or lower the signal. The essentials: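 HepG2 cells transiently transfected with cis-regulated multiplexed reporter units, dosed 24 h. Reporter mRNA quantified by RT-PCR and capillary electrophoresis; internal background marker fitted bidirectionally versus DMSO.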

A short description of test [5]: ATG_Ets_CIS: Attagene CIS-FACTORIAL HepG2 Assay for human Erythroblast Transformation Specific (ETS) (AID 2282941). The following applies: HepG2 ETS cis-reporter transcription, actives raise or lower the signal. The essentials: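 HepG2 cells transfected with multiple cis-regulated reporter units measuring endogenous ETS-driven transcription, 24 h after dosing. Reporter mRNA quantified by RT-PCR with capillary electrophoresis; bidirectional fit relative to DMSO.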

The target in test [6] is Hepatocyte nuclear factor 3-beta (Homo sapiens) (UniProt Q9Y261). The test is described as follows: ATG_FoxA2_CIS: Attagene CIS-FACTORIAL HepG2 Assay for human Forkhead box A2 (FOXA2) (AID 2282942). The note with it: HepG2 cis-reporter transcription factor activity, 24 h; actives raise or lower the signal. The essentials: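 In transiently transfected human HepG2 cells, promoter-driven reporter mRNA levels after 24 h chemical exposure are determined via RT-PCR with capillary electrophoresis. DMSO serves as baseline for bidirectional fitting.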

A short description of test [7]: ATG_FoxO_CIS: Attagene CIS-FACTORIAL HepG2 Assay for human Forkhead box O (FoxO) (AID 2282943). The following applies: HepG2 Attagene cis-reporter, FoxO element, mRNA; actives raise or lower the signal. The essentials:
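Endogenous transcription factor activity read from multiplexed cis-promoter reporter transcripts in transiently transfected HepG2, 24 h after dosing. Reporter RNA measured via RT-PCR plus capillary electrophoresis of FAM-labeled products; gain or loss relative to DMSO.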

The nature of test [8]: ATG_GATA_CIS: Attagene CIS-FACTORIAL HepG2 Assay for human GATA Binding Protein (AID 2282944). The following applies: HepG2 GATA cis-element reporter, Attagene multiplex mRNA; actives raise or lower the signal. The essentials: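 HepG2 cells transiently transfected with multiplexed cis-element reporter units measure endogenous GATA activity; after 24 h compound exposure, reporter mRNA quantified by RT-PCR and capillary electrophoresis. Changes fitted in both directions vs DMSO.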

Test [9] can be described thus: ATG_GLI_CIS: Attagene CIS-FACTORIAL HepG2 Assay for human Zinc Finger Protein GLI1 (AID 2282945). The following applies: HepG2, Attagene cis-factorial reporter mRNA, GLI element; actives raise or lower the signal. The essentials:
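Bidirectional curve fits relative to DMSO, using reporter mRNA levels from RT-PCR plus capillary electrophoresis. Cells were HepG2 transiently carrying cis-regulated reporter constructs, harvested 24 h after dosing.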

The target of test [10] is Bile acid receptor (Homo sapiens) (UniProt Q96RI1). The test is described as follows: ATG_IR1_CIS: Attagene CIS-FACTORIAL HepG2 Assay for human Nuclear Receptor Subfamily 1 Group H Member 4 (NR1H4), IR1 submotif (AID 2282946). The following applies: IR1 reporter transcription, actives raise or lower the signal. The essentials: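 Cells (human HepG2) carry transiently transfected cis-promoter reporter transcription units. Compounds are incubated 24 h, total RNA is reverse-transcribed and amplified, and labelled fragments are resolved by capillary electrophoresis. Curves use DMSO as baseline.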

The nature of test [11]: ATG_GRE_CIS: Attagene CIS-FACTORIAL HepG2 Assay for human Glucocorticoid Response Elements (GRE) (AID 2282947). The following applies: HepG2 GRE cis-reporter, Attagene multiplex mRNA; actives raise or lower the signal. The essentials: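 Assay uses human hepatoma HepG2 cells transfected with cis-promoter reporter units, exposed 24 h. mRNA from reporters detected by RT-PCR plus capillary electrophoresis; DMSO serves as negative control and baseline.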

A short description of test [12]: ATG_M_32_CIS: Attagene CIS-FACTORIAL HepG2 Assay for M32 Transcription Factor (Internal Marker) (AID 2282949).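 Note: background control marker of the multiplexed CIS panel rather than a real target.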 The following applies: HepG2 Attagene cis-factorial M32 reporter, mRNA; actives raise or lower the signal. The essentials: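 Following 24 h chemical exposure of HepG2 cells transiently expressing cis-promoter reporter constructs, reporter transcript levels were determined by RT-PCR with fluorescent labelling and capillary electrophoresis, then fitted bidirectionally against DMSO.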

The nature of test [13]: ATG_M_06_CIS: Attagene CIS-FACTORIAL HepG2 Assay for M06 Transcription Factor (Internal Marker) (AID 2282950). The following applies: HepG2 Attagene CIS-FACTORIAL M06 internal marker reporter; actives raise or lower the signal. The essentials:
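Internal background marker within multiplexed cis-reporter HepG2 system. Cells transiently transfected, dosed 24 h; reporter mRNA measured by RT-PCR, HpaI digestion and capillary electrophoresis. Bidirectional fit relative to DMSO.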

Test [14] addresses Hypoxia-inducible factor 1-alpha (Homo sapiens) (UniProt Q16665). The test is described as follows: ATG_HIF1a_CIS: Attagene CIS-FACTORIAL HepG2 Assay for human Hypoxia Inducible Factor 1 (HIF1A) (AID 2282951). The following applies: HepG2 Attagene cis-factorial HIF1a reporter transcription; actives raise or lower the signal. The essentials: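 In this multiplexed cell assay, HepG2 cells bearing transfected cis reporters are dosed for 24 h and reporter mRNA is read by RT-PCR plus capillary electrophoresis; signal increases and decreases are both scored against DMSO.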

Test [15] addresses Hepatocyte nuclear factor 6 (Homo sapiens) (UniProt Q9UBC0). The test is described as follows: ATG_HNF6_CIS: Attagene CIS-FACTORIAL HepG2 Assay for human Hepatocyte Nuclear Factor 6 (HNF6) (AID 2282952). The following applies: HepG2 Attagene cis-factorial HNF6 reporter transcription; actives raise or lower the signal. The essentials: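 HepG2 cells transiently transfected with cis-element-driven multiplexed reporter units measuring endogenous transcription factor activity. After 24 h exposure, reporter mRNA quantified by RT-PCR, FAM-labelled fragments and capillary electrophoresis; bidirectional fitting versus DMSO.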

The nature of test [16]: ATG_MRE_CIS: Attagene CIS-FACTORIAL HepG2 Assay for human Metal Responsive Element (MRE) (AID 2282954). The note with it: HepG2 MRE cis-reporter transcription, Attagene multiplex; actives raise or lower the signal. The essentials:
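After a 24 h chemical exposure, transiently transfected HepG2 cells yield RNA whose reporter sequences are amplified, FAM-labelled and sized by capillary electrophoresis. Curves are fitted bidirectionally relative to DMSO.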

Test [17] can be described thus: ATG_PBREM_CIS: Attagene CIS-FACTORIAL HepG2 Assay for human Phenobarbital-responsive Enhancer Module (PBREM) (AID 2282955). The note with it: HepG2 PBREM cis-reporter, Attagene multiplexed transcription; actives raise or lower the signal. The essentials: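 After a 24 h incubation with test chemical, transfected HepG2 cells yield total RNA; reporter-specific RT-PCR products are fluorescently labelled, HpaI-digested and resolved by capillary electrophoresis against ROX size standards.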

The nature of test [18]: ATG_ISRE_CIS: Attagene CIS-FACTORIAL HepG2 Assay for human Interferon Regulatory Factor 1 (IRF1) binding to an Interferon-Stimulated Response Element (ISRE) (AID 2282948). The note with it: HepG2 ISRE cis-reporter (Attagene), mRNA transcription readout; actives raise or lower the signal. The essentials: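 Transiently transfected HepG2 cells carrying cis-element reporter units, dosed 24 hours. Reporter mRNA quantified by RT-PCR, fluorescent primer extension, HpaI digestion and capillary electrophoresis. Bidirectional fitting relative to DMSO.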

For test [19], the target named is Heat shock factor protein 1 (Homo sapiens) (UniProt Q00613). As to the kind of experiment: ATG_HSE_CIS: Attagene CIS-FACTORIAL HepG2 Assay for human Heat Shock Transcription Factor 1 (HSE) (AID 2282953). The following applies: HepG2 HSE cis-reporter, Attagene RNA transcription; actives raise or lower the signal. The essentials: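 HepG2 cells transfected with cis-promoter reporter units sensing endogenous transcription factor activity; reporter mRNA quantified 24 h post-dose by RT-PCR and capillary electrophoresis of 6-FAM-labelled products. Bidirectional fitting against DMSO.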

Test [20] can be described thus: ATG_ERE_CIS: Attagene CIS-FACTORIAL HepG2 Assay for Estrogen Response Element (ERE) (AID 2282940). The following applies: HepG2 ERE cis-reporter, Attagene RNA transcript; actives raise or lower the signal. The essentials:
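HepG2 cells transiently transfected with multiplexed cis-element reporter units, measuring endogenous transcription factor activity; ERE reporter mRNA quantified after 24 h exposure by RT-PCR, fluorescent labelling, HpaI digestion and capillary electrophoresis. Bidirectional change versus DMSO.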

Broadly, the AC50 is the midpoint of the concentration-response curve, whichever way the signal moves.

Each structure is given as a SMILES string. The source made the active and inactive calls. Rule for the calls: active = hit-call score of the fitted dose curve at least 0.9, where 1 is the maximum; inactive = score below 0.9.

Chain of Hepatocyte nuclear factor 6 (Homo sapiens) (Q9UBC0 whole entry, looked up, the tested form may be a part): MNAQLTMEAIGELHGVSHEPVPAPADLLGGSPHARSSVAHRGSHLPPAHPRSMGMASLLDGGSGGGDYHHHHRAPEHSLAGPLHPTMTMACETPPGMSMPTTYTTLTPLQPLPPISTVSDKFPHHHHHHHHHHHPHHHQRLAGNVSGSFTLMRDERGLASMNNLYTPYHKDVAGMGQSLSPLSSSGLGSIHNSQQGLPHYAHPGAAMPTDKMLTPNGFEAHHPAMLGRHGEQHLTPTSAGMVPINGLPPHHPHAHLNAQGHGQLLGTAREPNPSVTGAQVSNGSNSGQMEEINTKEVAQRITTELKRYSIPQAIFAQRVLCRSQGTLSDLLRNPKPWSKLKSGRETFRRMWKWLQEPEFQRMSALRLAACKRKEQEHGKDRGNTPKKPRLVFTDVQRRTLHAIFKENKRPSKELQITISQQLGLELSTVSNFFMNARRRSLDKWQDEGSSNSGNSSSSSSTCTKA
Chain of Bile acid receptor (Homo sapiens) (Q96RI1 whole entry, looked up, the tested form may be a part): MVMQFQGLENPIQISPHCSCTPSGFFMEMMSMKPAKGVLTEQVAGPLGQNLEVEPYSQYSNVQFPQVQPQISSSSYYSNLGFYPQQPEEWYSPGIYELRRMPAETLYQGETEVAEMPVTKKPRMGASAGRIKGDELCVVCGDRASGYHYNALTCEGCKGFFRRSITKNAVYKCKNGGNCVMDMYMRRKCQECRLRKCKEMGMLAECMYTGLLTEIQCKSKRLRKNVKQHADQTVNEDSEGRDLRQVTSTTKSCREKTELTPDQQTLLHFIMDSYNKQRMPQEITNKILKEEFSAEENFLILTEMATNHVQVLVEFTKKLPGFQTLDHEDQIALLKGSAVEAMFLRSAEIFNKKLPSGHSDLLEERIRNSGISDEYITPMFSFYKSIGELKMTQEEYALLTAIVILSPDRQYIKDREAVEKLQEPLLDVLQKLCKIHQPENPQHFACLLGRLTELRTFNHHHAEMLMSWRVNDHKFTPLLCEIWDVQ
Chain of Hepatocyte nuclear factor 3-beta (Homo sapiens) (Q9Y261 whole entry, looked up): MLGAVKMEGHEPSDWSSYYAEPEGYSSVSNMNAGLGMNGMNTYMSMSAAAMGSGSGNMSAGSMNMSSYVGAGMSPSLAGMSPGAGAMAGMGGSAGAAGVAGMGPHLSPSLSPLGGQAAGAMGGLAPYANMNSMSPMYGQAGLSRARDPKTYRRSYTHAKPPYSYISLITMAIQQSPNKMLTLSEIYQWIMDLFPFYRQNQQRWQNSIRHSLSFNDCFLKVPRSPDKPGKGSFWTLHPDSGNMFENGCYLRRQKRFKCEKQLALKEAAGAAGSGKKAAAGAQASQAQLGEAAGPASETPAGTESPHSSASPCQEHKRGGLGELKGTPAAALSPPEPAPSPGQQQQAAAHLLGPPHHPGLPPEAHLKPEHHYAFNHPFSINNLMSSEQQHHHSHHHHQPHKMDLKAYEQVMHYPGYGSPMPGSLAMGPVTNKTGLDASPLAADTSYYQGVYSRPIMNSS
Chain of Hypoxia-inducible factor 1-alpha (Homo sapiens) (Q16665 whole entry, looked up): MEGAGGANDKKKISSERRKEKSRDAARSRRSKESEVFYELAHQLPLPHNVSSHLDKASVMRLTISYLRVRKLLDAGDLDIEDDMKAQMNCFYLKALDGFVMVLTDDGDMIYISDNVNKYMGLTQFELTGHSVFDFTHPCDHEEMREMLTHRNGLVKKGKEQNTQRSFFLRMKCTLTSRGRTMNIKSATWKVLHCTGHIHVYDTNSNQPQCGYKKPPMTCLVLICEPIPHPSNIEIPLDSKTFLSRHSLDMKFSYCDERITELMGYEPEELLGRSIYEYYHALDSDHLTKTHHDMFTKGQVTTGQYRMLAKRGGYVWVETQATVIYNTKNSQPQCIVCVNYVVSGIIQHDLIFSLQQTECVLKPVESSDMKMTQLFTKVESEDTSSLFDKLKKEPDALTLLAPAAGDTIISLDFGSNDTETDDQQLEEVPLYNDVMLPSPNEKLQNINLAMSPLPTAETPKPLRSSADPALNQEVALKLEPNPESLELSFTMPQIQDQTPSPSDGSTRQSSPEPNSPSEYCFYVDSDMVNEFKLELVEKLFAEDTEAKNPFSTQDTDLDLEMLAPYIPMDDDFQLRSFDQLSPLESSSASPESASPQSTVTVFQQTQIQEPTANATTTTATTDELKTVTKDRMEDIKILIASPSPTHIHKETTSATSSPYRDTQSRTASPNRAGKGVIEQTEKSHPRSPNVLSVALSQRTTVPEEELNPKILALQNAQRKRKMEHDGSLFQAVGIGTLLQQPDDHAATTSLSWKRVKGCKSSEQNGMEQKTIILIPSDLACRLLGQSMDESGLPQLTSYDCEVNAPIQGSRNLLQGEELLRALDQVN
Chain of Heat shock factor protein 1 (Homo sapiens) (Q00613 whole entry, looked up): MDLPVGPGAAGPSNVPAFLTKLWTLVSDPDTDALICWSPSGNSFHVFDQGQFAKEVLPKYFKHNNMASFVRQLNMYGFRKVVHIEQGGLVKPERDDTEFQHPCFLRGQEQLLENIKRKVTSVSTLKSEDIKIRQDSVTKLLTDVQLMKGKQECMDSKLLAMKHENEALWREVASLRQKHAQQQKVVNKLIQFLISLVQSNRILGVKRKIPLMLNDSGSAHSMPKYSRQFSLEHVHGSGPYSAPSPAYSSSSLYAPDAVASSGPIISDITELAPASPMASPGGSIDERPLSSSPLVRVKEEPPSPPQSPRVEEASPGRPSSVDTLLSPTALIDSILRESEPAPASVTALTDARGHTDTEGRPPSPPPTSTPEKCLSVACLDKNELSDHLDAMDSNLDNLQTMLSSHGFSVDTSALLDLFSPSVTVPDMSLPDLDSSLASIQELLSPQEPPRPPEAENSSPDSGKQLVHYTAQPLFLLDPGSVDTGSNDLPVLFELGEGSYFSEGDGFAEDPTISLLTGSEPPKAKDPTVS

Consider `CCOP(=O)(NC(C)C)Oc1ccc(SC)c(C)c1` (stereo not drawn), for which the result in [1], in test [2], in test [3], in test [4], in test [5] and in test [6] was inactive. Also, the outcome in [7], in test [8], in [9], in [10], in test [11] and in [12] was inactive. In addition, the compound was classed as inactive in test [13], in test [14], in test [15] and in test [16]. For the same compound, the AC50 in test [17] is 16.2 µM (active).

Turning to `CN1COCN(Cc2cnc(Cl)s2)C1=N[N+](=O)[O-]`, the result in [1], in test [2], in test [3], in test [4], in [5] and in test [6] was inactive. Besides, the compound was classed as inactive in test [7], in test [8], in test [9], in [10], in [11] and in [18]. Also, the outcome in [12], in test [13], in test [15], in test [19] and in test [16] was inactive.

As for `CC[C@H](C)[C@H]1O[C@]2(C=C[C@@H]1C)C[C@@H]1C[C@@H](C/C=C(\C)[C@@H](O[C@H]3C[C@H](OC)[C@@H](O[C@H]4C[C@H](OC)[C@@H](NC)[C@H](C)O4)[C@H](C)O3)[C@@H](C)/C=C/C=C3\CO[C@@H]4[C@H](O)C(C)=C[C@@H](C(=O)O1)[C@]34O)O2`, the result in test [1], in [2], in [3], in test [4], in test [20] and in [5] was inactive. The compound was classed as inactive in [6], in test [7], in test [8], in [9], in test [12] and in test [13]. Also, the outcome in test [15], in [16] and in [17] was inactive.

As to `CSc1nnc(C(C)(C)C)c(=O)n1N`, the result in test [1], in test [2], in test [3], in [4], in [5] and in [6] was inactive. For the same compound, the compound was called inactive in test [7], in test [8], in [9], in [10], in test [11] and in [18]. Also, the outcome in [12], in test [13], in test [14], in [15], in [19] and in [16] was inactive. Besides, the result in [17] was inactive.
